# Test system: RXRa DBDmut IVT, anti-RXR (DBD mutation: RXRa K156A/R161A, NR concentration 90 nM)
# Assay: PBM binding z-score (relative to random genomic background probes); higher = stronger binding; sequences stand for … in GC…GCGATTGACAGCGTAGAATGAAGG
# How it was run: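 Regression normalization was applied to scanned fluorescence from custom Agilent 4×180K protein-binding microarrays. Before scanning, arrays were incubated 1 h with ligand-free nuclear receptor dimers, and binding was detected with antibodies against each partner (one per run). Binding z-scores use the random background probes as reference.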
row,Sequence,PBM binding z-score
1,TATACAGGGTCAAAGGCCAGTGTACGAATGTCGA,2.97
2,AGAACGAGGGCACTCTGAGTTGATAGCAGAGTAG,2.21
3,CCTAGTTGGTCAGGCGGTCACACACCGGATATGA,-0.336
4,CCTCGGAGGACAACAGGAGGTCAGAGCAGCCAGA,-0.0172
5,GCAGACAGGTGAAACGTAGGTAACTCAGGGTGGC,-0.48
6,GATACAGGGTCAGTTAGAGGCCAGAGTATGGAAA,1.88
7,CGAACTAGGTCATCCAGGGCAGTGAATACATTGA,2.14
8,TCTCGGAGGACACTAAGGTCAGAGCTTTCCAGAG,1.33
9,CAAACTAGGTCAAGAGGGCAAAGTCCGCTTCCCG,1.86
10,GCATATAGGTAATACAAGGAGAAAGTCCGATTGT,0.562
11,TCTTGTAGATCATCAGGTTAAGAAAGCTGGCCAA,0.859
12,CTCGAAATGTCGGTTGAGGTGAGTATACGGATAA,0.0185
13,AGAATGAGGTGACCAAAGATCAGGGAAACGCTTG,-0.266
14,TCATACAGGTGAAGGTAACTCAGGTACGCAGTCG,1.33
15,ACAAACAGGTGATGAAGGTAACTCAGGCTATCAT,0.298
16,ATACCAAGGTGATCGTGAGGTCGTTCATACTAAC,0.992
17,ATCGCAAGGTCGAAGGTGAGTATACCCACCCGAA,0.978
18,CATACAGGGTCAGCTAGGCTAGAGTAGGGACGGC,1.33
19,CCGAGTTGGTCAGGAGGTCACACACCGGATATGA,1.8
20,CCGACTGGGGTAAAGGTTACCATACTCAGTACGA,0.246
21,TCTTGTAGCTCAAGCAGGTTAAGAAAGCCTGAGT,0.0335
22,CAAACTAGGTCAAAGGTCGAAGTCGAGCCAACCA,2.51
